Article PMC5540273 (PLoS ONE, 2017)

Assays:
Settings in all cases: concentration: 1 μM, replicates: in singlicate; n = 1
MAP4K3 = system: MAP4K3
MAP4K4 = system: MAP4K4
MAP4K5 = system: MAP4K5
MAPKAPK2 = system: MAPKAPK2
MAPKAPK5 = system: MAPKAPK5
MARK1 = system: MARK1
MARK2 = system: MARK2
MARK3 = system: MARK3
MARK4 = system: MARK4
MAST1 = system: MAST1
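Note: KINOMEscan kinase panel screen.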

| Structure (SMILES) | %Inh (MAP4K3) [%] | %Inh (MAP4K4) [%] | %Inh (MAP4K5) [%] | %Inh (MAPKAPK2) [%] | %Inh (MAPKAPK5) [%] | %Inh (MARK1) [%] | %Inh (MARK2) [%] | %Inh (MARK3) [%] | %Inh (MARK4) [%] | %Inh (MAST1) [%] |
| --- | --- | --- | --- | --- | --- | --- | --- | --- | --- | --- |
| CC(C)(C)n1cnc2c(N)ncnc21 [SKF-97359] | 0 | 0 | 0 | 0 | 0 | 0 | 1 | 21 | 3 | 58 |
| COc1cc2c(cc1OC[C@@H](O)CO)ncc1c3ccc(C#N)cc3[nH]c21 | 20 | 27 | 3 | 0 | 0 | 0 | 10 | 0 | 0 | 62 |
| CN1c2ccc(NCc3ccc(F)cc3)cc2-c2c(cnn2C)S1(=O)=O | 1 | 0 | 12 | 0 | 0 | 0 | 0 | 0 | 13 | 11 |
| [2H]C([2H])(c1cccc(C(F)(F)F)c1C)n1ccn2c(=O)nc(N3CCOCC3)cc12 [GSK2336394] | 0 | 6 | 0 | 22 | 0 | 0 | 0 | 0 | 2 | 0 |
| Cn1cc(-c2ccc3c(c2)CCN3C(=O)Cc2ccccc2Cl)c2c(N)ncnc21 [GSK2608885] | 70 | 58 | 96.3 | 0 | 3 | 16 | 0 | 46 | 19 | 0 |
| COc1cc(Nc2nccc(N3CCC(NC(=O)c4cccc(NC(C)=O)c4)C3)n2)cc(OC)c1OC (stereo not shown) [GSK1379754] | 2 | 23 | 10 | 0 | 0 | 0 | 0 | 0 | 15 | 0 |
| Cc1c(Cn2c(C)nn3c(=O)cc(N4CCOC(C)C4)nc23)cccc1C(F)(F)F (stereo not shown) [GSK2344444] | 0 | 18 | 16 | 1 | 0 | 0 | 0 | 0 | 0 | 0 |
| Cc1nnc(-c2ccc3occ(-c4ccc(C(C)O)cc4)c3c2)o1 (stereo not shown) | 7 | 12 | 15 | 21 | 19 | 7 | 16 | 0 | 8 | 0 |
| c1ccc(-c2n[nH]cc2-c2ccnc3ccccc23)nc1 [GW271431] | 16 | 23 | 3 | 9 | 0 | 0 | 0 | 0 | 6 | 0 |
| CCc1nc(-c2cccc(C)c2)c(-c2ccnc(NCc3ccccc3)c2)s1 | 0 | 12 | 0 | 0 | 0 | 0 | 1 | 0 | 0 | 0 |
| COc1ccc(Nc2nccc(N3CCC(NC(=O)Nc4cc(C)ccc4C)C3)n2)cc1 (stereo not shown) [GSK1379741] | 0 | 0 | 0 | 14 | 0 | 0 | 0 | 0 | 0 | 9 |
| Fc1ccc(-c2ncn(CCCN3CCOCC3)c2-c2cccnc2)cc1 [SB-211743] | 11 | 0 | 4 | 0 | 0 | 3 | 5 | 0 | 16 | 0 |
| COC(=O)Nc1nc2cc(Oc3ccc(NC(=O)Nc4cc(F)ccc4F)cc3)ccc2[nH]1.Cl [GW701424] | 0 | 0 | 0 | 13 | 0 | 0 | 0 | 3 | 0 | 5 |
| CSc1ccc(-c2cc3ncnc(SCC(=O)O)c3s2)cc1 | 0 | 0 | 0 | 1 | 0 | 0 | 18 | 6 | 0 | 15 |
| O=C(Nc1cccc(-c2nn3ncccc3c2-c2ccnc(Nc3cccc(C(F)(F)F)c3)n2)c1)c1c(F)cccc1F [GSK299495] | 0 | 0 | 48 | 35 | 0 | 0 | 0 | 2 | 0 | 0 |
| Cc1cccc(-c2nc(Nc3ccc4ncsc4c3)c3ccccc3n2)n1 [GW867588] | 9 | 3 | 4 | 0 | 0 | 6 | 0 | 0 | 9 | 21 |
| O=C1NC(=O)C(N2CCc3ccccc32)=C1c1cccc(Cl)c1 [SB-408010] | 20 | 0 | 0 | 3 | 0 | 4 | 0 | 0 | 0 | 0 |
| NS(=O)(=O)c1cccc(-c2ccc3nccc(-c4cccc(S(N)(=O)=O)c4)c3c2)c1 [GW867253] | 0 | 0 | 0 | 0 | 0 | 7 | 0 | 0 | 25 | 47 |
| COc1ccc(Nc2nccc(N3CCC(NC(=O)Nc4cccc(C(C)=O)c4)C3)n2)cc1 (stereo not shown) [GSK1379731] | 0 | 8 | 0 | 0 | 0 | 0 | 0 | 0 | 10 | 0 |
